A number with no mark means an inactive call. Calls of active or inactive are those of the source.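 Rule for the calls: active = thallium flux through the channel raised or lowered by more than 3 SD from vehicle-only wells, actives on both sides; inactive = the rest.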

We go through 39 compounds from PubChem BioAssay.

The subject of the first assay is R275C/beta4. Briefly: modulators of BK channel variants, profiling panel, selectivity assay, cell-based, U2OS BacMam, thallium flux, beta subunits (AID 1259406).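 Note: initial slope of Thallos dye fluorescence rise after thallium is added; log ratio against the mean of 0.3% DMSO vehicle wells on the same plate.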 Particulars: at 30 µM.
Turning to `CC12CC3CC(C)(C1)CC(N)(C3)C2`, the log fold change Tl+ flux is 0.0101.

Consider `CC(=O)OCC(CCn1cnc2cnc(N)nc21)COC(C)=O`, for which the log fold change Tl+ flux is 0.0276.

As for `S=c1nc[nH]c2nc[nH]c12`, the log fold change Tl+ flux was -0.0907.

As for `Oc1c(Cl)cc(Cl)c2cccnc12`, the log fold change Tl+ flux was 0.422 (active).

On to `CC1=NS(=O)(=O)c2cc(Cl)ccc2N1`, for which the log fold change Tl+ flux is 0.0187.

Consider `OC(Cn1cncn1)(Cn1cncn1)c1ccc(F)cc1F`, for which the log fold change Tl+ flux is 0.0436.

For `NCCc1ccc(O)c(O)c1`, the log fold change Tl+ flux was 0.0461.

For `CN=C(NC#N)NCCSCc1nc[nH]c1C`, the log fold change Tl+ flux is 0.0223.

Turning to `COc1c(N2CCNC(C)C2)c(F)cc2c(=O)c(C(=O)O)cn(C3CC3)c12` (stereo not drawn), the log fold change Tl+ flux is -0.00176.

On to `CC1COc2c(N3CCN(C)CC3)c(F)cc3c(=O)c(C(=O)O)cn1c23` (stereo not drawn), for which the log fold change Tl+ flux was 0.0112.

In the case of `O=C(C1CCCCC1)N1CC(=O)N2CCc3ccccc3C2C1` (stereo not drawn), the log fold change Tl+ flux is 0.0526.

Take `CCc1cc(C(N)=S)ccn1`: the log fold change Tl+ flux was 0.0412.

In the case of `CC1=C(/C=C/C(C)=C/C=C/C(C)=C/C(=O)O)C(C)(C)CCC1`, the log fold change Tl+ flux was -0.0336.

As to `CCCCNc1cc(C(=O)O)cc(S(N)(=O)=O)c1Oc1ccccc1`, the log fold change Tl+ flux was 0.0225.

Regarding `O=c1[nH]cnc2[nH]ncc12`, the log fold change Tl+ flux was 0.0379.

Take `O=C1c2c(O)ccc(O)c2C(=O)c2c(NCCNCCO)ccc(NCCNCCO)c21`: the log fold change Tl+ flux is -0.0611.

Take `O=C(O)c1cc(=O)c2c(OCC(O)COc3cccc4oc(C(=O)O)cc(=O)c34)cccc2o1`: the log fold change Tl+ flux was -0.125.

Regarding `CC(C)C(=O)Nc1ccc([N+](=O)[O-])c(C(F)(F)F)c1`, the log fold change Tl+ flux is -0.0876.

As to `CC(COc1ccccc1)N(CCCl)Cc1ccccc1` (stereo not drawn), the log fold change Tl+ flux was 0.0533.

In the case of `CCCc1nc2c(C)cc(-c3nc4ccccc4n3C)cc2n1Cc1ccc(-c2ccccc2C(=O)O)cc1`, the log fold change Tl+ flux is 0.033.

Regarding `CC(=O)CC(c1ccccc1)c1c(O)c2ccccc2oc1=O` (stereo not drawn), the log fold change Tl+ flux was -0.00201.

Consider `NS(=O)(=O)c1cc2c(cc1Cl)NCNS2(=O)=O`, for which the log fold change Tl+ flux is 0.00368.

For `CS(=O)(=O)OCCCCOS(C)(=O)=O`, the log fold change Tl+ flux was -0.0126.

As to `CCOC(=O)C1=C(C)NC(C)=C(C(=O)OC)C1c1cccc([N+](=O)[O-])c1` (stereo not drawn), the log fold change Tl+ flux is -0.023.

Turning to `COc1ccccc1OCCNCC(O)COc1cccc2[nH]c3ccccc3c12` (stereo not drawn), the log fold change Tl+ flux was 0.216 (active).

`O=C(O)CCCc1ccccc1`: the log fold change Tl+ flux is 0.032.

With `NNCCc1ccccc1`, the log fold change Tl+ flux is -0.0112.

Regarding `CC1Cc2ccccc2N1NC(=O)c1ccc(Cl)c(S(N)(=O)=O)c1` (stereo not drawn), the log fold change Tl+ flux is 0.00861.

For the compound `CC(C)Cc1ccc(C(C)C(=O)O)cc1` (stereo not drawn), the log fold change Tl+ flux was -0.0471.

With `N[C@@H]1CONC1=O`, the log fold change Tl+ flux was 0.00356.

Regarding `CCN(Cc1ccncc1)C(=O)C(CO)c1ccccc1` (stereo not drawn), the log fold change Tl+ flux is 0.0153.

On to `CCCc1cc(=O)[nH]c(=S)[nH]1`, for which the log fold change Tl+ flux is -0.0141.

Regarding `O=C(O)c1cccnc1`, the log fold change Tl+ flux was 0.0274.

As to `CC(C[N+](C)(C)C)OC(N)=O` (stereo not drawn), the log fold change Tl+ flux was 0.043.

Regarding `COc1ccc(Cl)cc1C(=O)NCCc1ccc(S(=O)(=O)NC(=O)NC2CCCCC2)cc1`, the log fold change Tl+ flux was 0.162 (active).

Consider `N[C@@H](Cc1cc(I)c(Oc2cc(I)c(O)c(I)c2)c(I)c1)C(=O)O`, for which the log fold change Tl+ flux is 0.234 (active).

`CC1(C)O[C@@H]2[C@@H](CO[C@@]3(COS(N)(=O)=O)OC(C)(C)O[C@@H]23)O1`: the log fold change Tl+ flux is -0.0182.

For the compound `COCCOC(=O)C1=C(C)NC(C)=C(C(=O)OC(C)C)C1c1cccc([N+](=O)[O-])c1` (stereo not drawn), the log fold change Tl+ flux was -0.0265.

Take `NNC(=O)c1ccncc1`: the log fold change Tl+ flux was 0.0039.

Another assay has as its system R275C/Slo1WT/beta2. Described as above. The conditions noted are these: at 30 µM.
As for `CC12CC3CC(C)(C1)CC(N)(C3)C2`, the log fold change Tl+ flux is -0.103.

On to `CC(=O)OCC(CCn1cnc2cnc(N)nc21)COC(C)=O`, for which the log fold change Tl+ flux was 0.0386.

As to `S=c1nc[nH]c2nc[nH]c12`, the log fold change Tl+ flux was 0.0711.

Regarding `Oc1c(Cl)cc(Cl)c2cccnc12`, the log fold change Tl+ flux is 0.19 (active).

As for `CC1=NS(=O)(=O)c2cc(Cl)ccc2N1`, the log fold change Tl+ flux is 0.0541.

On to `OC(Cn1cncn1)(Cn1cncn1)c1ccc(F)cc1F`, for which the log fold change Tl+ flux was 0.0134.

For the compound `NCCc1ccc(O)c(O)c1`, the log fold change Tl+ flux was 0.00323.

`CN=C(NC#N)NCCSCc1nc[nH]c1C`: the log fold change Tl+ flux was 0.0339.

As to `COc1c(N2CCNC(C)C2)c(F)cc2c(=O)c(C(=O)O)cn(C3CC3)c12` (stereo not drawn), the log fold change Tl+ flux is 0.05.

Take `CC1COc2c(N3CCN(C)CC3)c(F)cc3c(=O)c(C(=O)O)cn1c23` (stereo not drawn): the log fold change Tl+ flux was 0.0308.

With `O=C(C1CCCCC1)N1CC(=O)N2CCc3ccccc3C2C1` (stereo not drawn), the log fold change Tl+ flux is 0.0259.

As to `CCc1cc(C(N)=S)ccn1`, the log fold change Tl+ flux is 0.00968.

For `CC1=C(/C=C/C(C)=C/C=C/C(C)=C/C(=O)O)C(C)(C)CCC1`, the log fold change Tl+ flux was -0.0605.

Take `CCCCNc1cc(C(=O)O)cc(S(N)(=O)=O)c1Oc1ccccc1`: the log fold change Tl+ flux was 0.0333.

Consider `O=c1[nH]cnc2[nH]ncc12`, for which the log fold change Tl+ flux was 0.0394.

On to `O=C1c2c(O)ccc(O)c2C(=O)c2c(NCCNCCO)ccc(NCCNCCO)c21`, for which the log fold change Tl+ flux is -0.0613.

Regarding `O=C(O)c1cc(=O)c2c(OCC(O)COc3cccc4oc(C(=O)O)cc(=O)c34)cccc2o1`, the log fold change Tl+ flux is 0.015.

On to `CC(C)C(=O)Nc1ccc([N+](=O)[O-])c(C(F)(F)F)c1`, for which the log fold change Tl+ flux was -0.0286.

For `CC(COc1ccccc1)N(CCCl)Cc1ccccc1` (stereo not drawn), the log fold change Tl+ flux is -0.0106.

For the compound `CCCc1nc2c(C)cc(-c3nc4ccccc4n3C)cc2n1Cc1ccc(-c2ccccc2C(=O)O)cc1`, the log fold change Tl+ flux was 0.0168.

Turning to `CC(=O)CC(c1ccccc1)c1c(O)c2ccccc2oc1=O` (stereo not drawn), the log fold change Tl+ flux was 0.0306.

Take `NS(=O)(=O)c1cc2c(cc1Cl)NCNS2(=O)=O`: the log fold change Tl+ flux is 0.0144.

`CS(=O)(=O)OCCCCOS(C)(=O)=O`: the log fold change Tl+ flux was 0.0135.

Consider `CCOC(=O)C1=C(C)NC(C)=C(C(=O)OC)C1c1cccc([N+](=O)[O-])c1` (stereo not drawn), for which the log fold change Tl+ flux is 0.016.

With `COc1ccccc1OCCNCC(O)COc1cccc2[nH]c3ccccc3c12` (stereo not drawn), the log fold change Tl+ flux is 0.0443.

Regarding `O=C(O)CCCc1ccccc1`, the log fold change Tl+ flux was 0.0104.

As for `NNCCc1ccccc1`, the log fold change Tl+ flux is 0.022.

Take `CC1Cc2ccccc2N1NC(=O)c1ccc(Cl)c(S(N)(=O)=O)c1` (stereo not drawn): the log fold change Tl+ flux is -0.000687.

`CC(C)Cc1ccc(C(C)C(=O)O)cc1` (stereo not drawn): the log fold change Tl+ flux was 0.0328.

With `N[C@@H]1CONC1=O`, the log fold change Tl+ flux is -0.00809.

For the compound `CCN(Cc1ccncc1)C(=O)C(CO)c1ccccc1` (stereo not drawn), the log fold change Tl+ flux was 0.0191.

In the case of `CCCc1cc(=O)[nH]c(=S)[nH]1`, the log fold change Tl+ flux is 0.0488.

Take `O=C(O)c1cccnc1`: the log fold change Tl+ flux was -0.00368.

As to `CC(C[N+](C)(C)C)OC(N)=O` (stereo not drawn), the log fold change Tl+ flux is 0.0355.

As to `COc1ccc(Cl)cc1C(=O)NCCc1ccc(S(=O)(=O)NC(=O)NC2CCCCC2)cc1`, the log fold change Tl+ flux was 0.00644.

As to `N[C@@H](Cc1cc(I)c(Oc2cc(I)c(O)c(I)c2)c(I)c1)C(=O)O`, the log fold change Tl+ flux was 0.0236.

For `CC1(C)O[C@@H]2[C@@H](CO[C@@]3(COS(N)(=O)=O)OC(C)(C)O[C@@H]23)O1`, the log fold change Tl+ flux is 0.00527.

Take `COCCOC(=O)C1=C(C)NC(C)=C(C(=O)OC(C)C)C1c1cccc([N+](=O)[O-])c1` (stereo not drawn): the log fold change Tl+ flux is -0.0323.

As for `NNC(=O)c1ccncc1`, the log fold change Tl+ flux was -0.0323.
